# About 2,000 (36%) of roughly 5,500 compounds were called active. About 18% were inconclusive and are not listed. This is one part of the list. Values without a mark were called inactive. Rule as the data show it: active = normalized growth mostly below about 0.91 (no sharp cut-off); inconclusive = no clear call, values can overlap the other calls; inactive = mostly above about 0.92.
# Assay: chemical genetic growth profiling, strain panel (AID 1159580);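 also: tested at 20 µM; growth read once vehicle control cultures reached saturation at 30 °C; 1 = growth at the plate median or of vehicle wells; lower values mean less growth of the strain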
# Settings: growth OD
structure (smiles),measurement,setting,value
CC(=O)O[C@H]1CC[C@@]2(C)C(CC[C@]3(C)C2C(=O)C=C2C4[C@@H](C)[C@H](C)CC[C@]4(C(=O)O)CC[C@]23C)C1(C)C (stereo partly drawn),normalized growth,"S. cerevisiae deletion strains, locus YAL013W, strain DEP1, stronger effect = lower value",1
same,normalized growth,"S. cerevisiae deletion strains, locus YBR021W, strain FUR4, stronger effect = lower value",1.03
same,normalized growth,"S. cerevisiae deletion strains, locus YBR229C, strain ROT2, stronger effect = lower value",1.01
same,normalized growth,"S. cerevisiae deletion strains, locus YCL029C, strain bik1, stronger effect = lower value",0.989
same,normalized growth,"S. cerevisiae deletion strains, locus YDL035C, strain GPR1, stronger effect = lower value",0.993
same,normalized growth,"S. cerevisiae deletion strains, locus YDL074C, strain BRE1, stronger effect = lower value",0.981
same,normalized growth,"S. cerevisiae deletion strains, locus YDL101C, strain DUN1, stronger effect = lower value",1.01
same,normalized growth,"S. cerevisiae deletion strains, locus YDL185W, strain tfp1, stronger effect = lower value",0.971
same,normalized growth,"S. cerevisiae deletion strains, locus YDL192W, strain arf1, stronger effect = lower value",0.992
same,normalized growth,"S. cerevisiae deletion strains, locus YDR101C, strain arx1, stronger effect = lower value",1.01
same,normalized growth,"S. cerevisiae deletion strains, locus YDR162C, strain NBP2, stronger effect = lower value",1.03
same,normalized growth,"S. cerevisiae deletion strains, locus YDR318W, strain mcm21, stronger effect = lower value",0.995
same,normalized growth,"S. cerevisiae deletion strains, locus YDR388W, stronger effect = lower value",1
same,normalized growth,"S. cerevisiae deletion strains, locus YDR502C, strain sam2, stronger effect = lower value",0.982
same,normalized growth,"S. cerevisiae deletion strains, locus YEL061C, strain CIN8, stronger effect = lower value",1.01
same,normalized growth,"S. cerevisiae deletion strains, locus YER110C, stronger effect = lower value",0.988
same,normalized growth,"S. cerevisiae deletion strains, locus YER155C, strain BEM2, stronger effect = lower value",1.01
same,normalized growth,"S. cerevisiae deletion strains, locus YER167W, strain BCK2, stronger effect = lower value",0.991
same,normalized growth,"S. cerevisiae deletion strains, locus YGL078C, strain dbp3, stronger effect = lower value",1.01
same,normalized growth,"S. cerevisiae deletion strains, locus YGL086W, strain mad1, stronger effect = lower value",1.04
same,normalized growth,"S. cerevisiae deletion strains, locus YGL248W, strain PDE1, stronger effect = lower value",1.01
same,normalized growth,"S. cerevisiae deletion strains, locus YGR078C, strain PAC10, stronger effect = lower value",1.01
same,normalized growth,"S. cerevisiae deletion strains, locus YGR135W, strain pre9, stronger effect = lower value",1
same,normalized growth,"S. cerevisiae deletion strains, locus YGR229C, strain SMI1, stronger effect = lower value",0.994
same,normalized growth,"S. cerevisiae deletion strains, locus YGR252W, strain gcn5, stronger effect = lower value",1
same,normalized growth,"S. cerevisiae deletion strains, locus YHR030C, strain SLT2, stronger effect = lower value",1.01
same,normalized growth,"S. cerevisiae deletion strains, locus YHR079C, strain IRE1 (second series), stronger effect = lower value",0.997
same,normalized growth,"S. cerevisiae deletion strains, locus YHR094C, strain hxt1, stronger effect = lower value",0.989
same,normalized growth,"S. cerevisiae deletion strains, locus YHR129C, strain ARP1, stronger effect = lower value",1.01
same,normalized growth,"S. cerevisiae deletion strains, locus YHR200W, strain rpn10, stronger effect = lower value",1.01
same,normalized growth,"S. cerevisiae deletion strains, locus YIL066C, strain RNR3, stronger effect = lower value",1
same,normalized growth,"S. cerevisiae deletion strains, locus YIL073C, strain SPO22, stronger effect = lower value",1.03
same,normalized growth,"S. cerevisiae deletion strains, locus YIL125W, strain kgd1, stronger effect = lower value",0.98
same,normalized growth,"S. cerevisiae deletion strains, locus YIR030C, strain dcg1, stronger effect = lower value",0.992
same,normalized growth,"S. cerevisiae deletion strains, locus YJL095W, strain BCK1, stronger effect = lower value",1.02
same,normalized growth,"S. cerevisiae deletion strains, locus YJL134W, strain LCB3, stronger effect = lower value",1.01
same,normalized growth,"S. cerevisiae deletion strains, locus YJL168C, strain set2, stronger effect = lower value",0.988
same,normalized growth,"S. cerevisiae deletion strains, locus YJL187C, strain SWE1 (second series), stronger effect = lower value",1
same,normalized growth,"S. cerevisiae deletion strains, locus YJR043C, strain POL32, stronger effect = lower value",1.02
same,normalized growth,"S. cerevisiae deletion strains, locus YKL009W, strain mrt4, stronger effect = lower value",1.52 [resistant] (active)
same,normalized growth,"S. cerevisiae deletion strains, locus YKL068W, stronger effect = lower value",1.03
same,normalized growth,"S. cerevisiae deletion strains, locus YKL085W, strain MDH1 (second series), stronger effect = lower value",1.08 [resistant] (active)
same,normalized growth,"S. cerevisiae deletion strains, locus YKL085W, strain MDH1, stronger effect = lower value",1.08 [resistant] (active)
same,normalized growth,"S. cerevisiae deletion strains, locus YKR001C, strain vps1, stronger effect = lower value",0.978
same,normalized growth,"S. cerevisiae deletion strains, locus YLR039C, strain RIC1, stronger effect = lower value",0.99
same,normalized growth,"S. cerevisiae deletion strains, locus YLR058C, strain SHM2, stronger effect = lower value",1
same,normalized growth,"S. cerevisiae deletion strains, locus YLR102C, strain apc9, stronger effect = lower value",0.99
same,normalized growth,"S. cerevisiae deletion strains, locus YLR262C, strain YPT6, stronger effect = lower value",1.02
same,normalized growth,"S. cerevisiae deletion strains, locus YLR268W, strain sec22, stronger effect = lower value",0.979
same,normalized growth,"S. cerevisiae deletion strains, locus YLR330W, strain CHS5, stronger effect = lower value",1.01
same,normalized growth,"S. cerevisiae deletion strains, locus YLR342W, strain FKS1 (second series), stronger effect = lower value",0.99
same,normalized growth,"S. cerevisiae deletion strains, locus YLR371W, strain rom2, stronger effect = lower value",0.984
same,normalized growth,"S. cerevisiae deletion strains, locus YLR418C, strain cdc73, stronger effect = lower value",0.946
same,normalized growth,"S. cerevisiae deletion strains, locus YML016C, strain PPZ1, stronger effect = lower value",1.01
same,normalized growth,"S. cerevisiae deletion strains, locus YML032C, strain rad52, stronger effect = lower value",0.981
same,normalized growth,"S. cerevisiae deletion strains, locus YML124C, strain tub3, stronger effect = lower value",0.995
same,normalized growth,"S. cerevisiae deletion strains, locus YMR078C, strain ctf18, stronger effect = lower value",1.01
same,normalized growth,"S. cerevisiae deletion strains, locus YMR223W, strain ubp8, stronger effect = lower value",0.985
same,normalized growth,"S. cerevisiae deletion strains, locus YMR307W, strain GAS1, stronger effect = lower value",1.1
same,normalized growth,"S. cerevisiae deletion strains, locus YNL067W, strain RPL9B, stronger effect = lower value",1.01
same,normalized growth,"S. cerevisiae deletion strains, locus YNL233W, strain BNI4, stronger effect = lower value",1.02
same,normalized growth,"S. cerevisiae deletion strains, locus YNL250W, strain rad50, stronger effect = lower value",0.989
same,normalized growth,"S. cerevisiae deletion strains, locus YNL271C, strain bni1, stronger effect = lower value",0.991
same,normalized growth,"S. cerevisiae deletion strains, locus YNL298W, strain CLA4, stronger effect = lower value",1.01
same,normalized growth,"S. cerevisiae deletion strains, locus YNL307C, strain MCK1, stronger effect = lower value",0.987
same,normalized growth,"S. cerevisiae deletion strains, locus YNR052C, strain pop2, stronger effect = lower value",0.978
same,normalized growth,"S. cerevisiae deletion strains, locus YOL006C, strain TOP1, stronger effect = lower value",0.978
same,normalized growth,"S. cerevisiae deletion strains, locus YOL012C, strain htz1",0.848
same,normalized growth,"S. cerevisiae deletion strains, locus YOL147C, strain pex11, stronger effect = lower value",0.991
same,normalized growth,"S. cerevisiae deletion strains, locus YOR061W, strain CKA2, stronger effect = lower value",0.99
same,normalized growth,"S. cerevisiae deletion strains, locus YOR069W, strain VPS5, stronger effect = lower value",1.01
same,normalized growth,"S. cerevisiae deletion strains, locus YOR136W, strain idh2, stronger effect = lower value",0.987
same,normalized growth,"S. cerevisiae deletion strains, locus YOR144C, strain elg1, stronger effect = lower value",0.992
same,normalized growth,"S. cerevisiae deletion strains, locus YOR184W, strain ser1, stronger effect = lower value",0.995
same,normalized growth,"S. cerevisiae deletion strains, locus YOR316C, strain cot1, stronger effect = lower value",0.995
same,normalized growth,"S. cerevisiae deletion strains, locus YPL055C, strain LGE1, stronger effect = lower value",0.994
same,normalized growth,"S. cerevisiae deletion strains, locus YPL241C, strain CIN2, stronger effect = lower value",1.01
same,normalized growth,"S. cerevisiae deletion strains, locus YPR119W, strain clb2, stronger effect = lower value",1.01
same,normalized growth,"S. cerevisiae deletion strains, locus YPR141C, strain kar3, stronger effect = lower value",0.995
same,normalized growth,"S. cerevisiae deletion strains, locus YPR163C, strain tif3, stronger effect = lower value",1.01
same,normalized growth,"S. cerevisiae deletion strains, locus YPR167C, strain met16, stronger effect = lower value",0.978
same,normalized growth,"S. cerevisiae deletion strains, strain wtn01, stronger effect = lower value",0.977
same,normalized growth,"S. cerevisiae strains, strain wild type, stronger effect = lower value",1
